From PubChem BioAssay (NCATS)
Results filed as inconclusive are left out. A call without a number means that no potency is given here. Active and inactive are the calls of the source. Calls follow the shape of the dose curve; as a rule, active = well fitted inhibition curve with a large enough effect; inconclusive = small, poorly fitted or top-dose-only effect; inactive = flat fitted curve, though single readings scatter. Numbered stars: 1 amine (or outer) side, 2 acyl side, 3 side chain; on linkers, the order of the positions; unused ones are H or OH. Bridge positions count the residues as written; N and C are the ends. Square brackets hold non-standard residues; d marks the D form. Peptide text beside a SMILES is read from it. I, II: the chains in the order shown. Actinocin(9to1) = Cc1c2oc3c(C)ccc(C(=O)[*:1])c3nc-2c(C(=O)[*:2])c(N)c1=O; NMeV = CN[C@H](C(=O)O)C(C)C; Sar = CNCC(=O)O

What was measured:
[1] = biological target: Glutathione peroxidase 1 (Homo sapiens) (UniProt P07203); test: Primary qHTS Assay for Inhibitors of Recombinant Selenoprotein Glutathione Peroxidase 1 (GPX1) (AID 1845191); also: nearly all actives have a fitted effect of over 65% in size
Outline: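 GR-coupled readout: NADPH consumption tracked by fluorescence, ex 340/em 450 nm, at t=0 and after 15 min at RT. Final mix 10 nM GPX1, 1 mM GSH, 0.5 mM CHP, 0.5 mM NADPH, 100 nM GR, 0.01% BSA, following 30 min enzyme–compound preincubation.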

[2] = biological target: Phospholipid hydroperoxide glutathione peroxidase GPX4 (Homo sapiens) (UniProt P36969); test: Primary qHTS Assay for Inhibitors of Recombinant Selenoprotein Glutathione Peroxidase 4 (GPX4) (AID 1845192); also: nearly all actives have a fitted effect of over 65% in size
Outline: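 Steps: GPX4 plus compound, 30 min RT; add GR/GSH/NADPH master mix; start with cumene hydroperoxide; read 340/450 nm fluorescence at 0 and 15 min. Finals were 200 nM GPX4, 1 mM GSH, 0.5 mM CHP, 0.5 mM NADPH, 100 nM GR.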

[3] = biological target: Luciferin 4-monooxygenase (Photinus pyralis) (UniProt P08659); test: Primary firefly luciferase (FLuc) qHTS assay for identification of artifact compounds. (AID 1845220); details: outcome: dose series up to 54.1 µM; also: nearly all actives have a fitted effect of over 60% in size
Outline: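 Enzymatic FLuc inhibition assay: compounds pre-exposed to luciferin/ATP (10 uM each) for 15 min, then purified P. pyralis enzyme at 10 nM added. Read-out: luminescence at 5 min.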

[4] = tested on: Nanoluciferase (engineered Oplophorus gracilirostris luciferase); test: Primary Nanoluciferase (NLuc) qHTS assay for identification of artifact compounds. (AID 1845222);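 also: NLuc secreted into diluted conditioned medium of S16 cells; series mostly up to about 54 µM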
Outline: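 S16 cell supernatant NLuc, 1:55; cpds qHTS; 15 min RT dark; Nano-Glo substrate 1:100, 5 min; luminescence; Hill fit of % inhibition.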

Phospholipid hydroperoxide glutathione peroxidase GPX4 (Homo sapiens), sequence (P36969 whole entry, looked up): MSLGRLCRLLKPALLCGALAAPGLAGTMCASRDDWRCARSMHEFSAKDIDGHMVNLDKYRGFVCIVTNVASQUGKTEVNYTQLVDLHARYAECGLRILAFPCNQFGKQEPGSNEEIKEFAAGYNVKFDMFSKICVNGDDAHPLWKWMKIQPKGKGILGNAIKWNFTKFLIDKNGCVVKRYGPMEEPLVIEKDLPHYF
Glutathione peroxidase 1 (Homo sapiens), sequence (P07203 whole entry, looked up): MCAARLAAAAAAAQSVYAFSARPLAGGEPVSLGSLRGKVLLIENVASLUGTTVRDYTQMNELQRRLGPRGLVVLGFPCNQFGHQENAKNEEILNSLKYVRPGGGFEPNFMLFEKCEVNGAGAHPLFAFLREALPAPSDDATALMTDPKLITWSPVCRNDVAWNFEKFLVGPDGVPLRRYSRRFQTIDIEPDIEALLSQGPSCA

CNCC[C@@H](Oc1ccccc1C)c1ccccc1
Potency [1]: inactive
Potency [2]: inactive

C=C1C(=C/C=C2\CCC[C@]3(C)[C@@H]([C@H](C)/C=C/[C@@H](O)C4CC4)CC[C@@H]23)C[C@@H](O)C[C@@H]1O
Potency [1]: inactive
Potency [2]: inactive

N[C@H](CO)C(=O)O
Potency [1]: inactive
Potency [2]: inactive

COc1cc(N)c(Cl)cc1C(=O)NC1CCN(CCCOc2ccc(F)cc2)CC1OC (stereo not given)
Potency [1]: inactive
Potency [2]: inactive

CC1(C)O[C@@H]2C[C@H]3[C@@H]4CCC5=CC(=O)CC[C@]5(C)[C@@]4(F)[C@@H](O)C[C@]3(C)[C@]2(C(=O)CCl)O1
Potency [1]: inactive
Potency [2]: inactive

CCCSS/C(CCO)=C(\C)N(C=O)Cc1cnc(C)nc1N
Potency [1]: inactive
Potency [2]: inactive

Cc1c2oc3c(C)ccc(C(=O)N[C@@H]4C(=O)N[C@H](C(C)C)C(=O)N5CCC[C@H]5C(=O)N(C)CC(=O)N(C)[C@@H](C(C)C)C(=O)O[C@@H]4C)c3nc-2c(C(=O)N[C@@H]2C(=O)N[C@H](C(C)C)C(=O)N3CCC[C@H]3C(=O)N(C)CC(=O)N(C)[C@@H](C(C)C)C(=O)O[C@@H]2C)c(N)c1=O (I: T[dV]P[Sar][NMeV] / II: T[dV]P[Sar][NMeV]; ester I:1-I:C, II:1-II:C; linker I:N-II:N via Actinocin(9to1))
Potency [1]: inactive
Potency [2]: inactive

CN1CCN(CCCN2c3ccccc3Sc3ccc(S(=O)(=O)N(C)C)cc32)CC1
Potency [1]: inactive
Potency [2]: inactive

CCCCC(=O)O[C@]1(C(=O)CO)CC[C@H]2[C@@H]3CCC4=CC(=O)CC[C@]4(C)[C@H]3[C@@H](O)C[C@@]21C
Potency [1]: inactive
Potency [2]: inactive

CC/C(=C(/CC)c1ccc(O)cc1)c1ccc(O)cc1
Potency [1]: inactive
Potency [2]: inactive

CC[C@@H](CO)NCCN[C@@H](CC)CO
Potency [1]: inactive
Potency [2]: inactive

CC(C)(CO)[C@@H](O)C(=O)NCCCO
Potency [1]: inactive
Potency [2]: inactive

CN1CCN(C(c2ccccc2)c2ccccc2)CC1
Potency [1]: inactive
Potency [2]: inactive
outcome [3]: inactive
Potency [4]: inactive

Cc1cccn2c(=O)c(-c3nnn[nH]3)cnc12
Potency [1]: inactive
Potency [2]: inactive

COC(=O)CCc1ccc(OCC(O)CNC(C)C)cc1 (stereo not given)
Potency [1]: inactive
Potency [2]: inactive
outcome [3]: inactive
Potency [4]: inactive

CC(=O)OCC(=O)[C@@]1(O)[C@H](C)C[C@H]2[C@@H]3CCC4=CC(=O)C=C[C@]4(C)[C@@]3(F)[C@@H](O)C[C@@]21C
Potency [1]: inactive
Potency [2]: inactive
outcome [3]: inactive
Potency [4]: inactive

CC(=O)OCC(=O)NCCCOc1cccc(CN2CCCCC2)c1
Potency [1]: inactive
Potency [2]: inactive
